Assay results reported in PubChem BioAssay (NCATS).
Where “and” joins values, the source holds several entries; their conditions need not be identical. Equal values may be shown once. Records with an inconclusive call do not appear. Calls of active or inactive are those of the source. Unless noted, the call rests on the fitted dose curve; in most records, active means well fitted curve in the direction sought with a large enough effect; inconclusive means small, poorly fitted or top-dose-only effect, or another doubt; inactive means no such curve, though single readings can be large; an effect the other way counts as inactive or inconclusive.

Tests used:
[1] = Cell Viability - BJ (AID 421; calls by dose curve;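 further: potency means the concentration at half of the fitted maximal effect; cells exposed to compound for 40 hours at 37 °C before readout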); conditions: BJ fibroblast viability, qHTS
How it was run: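 Normal human BJ foreskin fibroblasts, 1500/well in complete medium, treated 40 hr at 37 °C. Cellular ATP by CellTiter-Glo luminescence; normalized to DMSO and 100 uM tamoxifen, AC50 from Hill fit.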

[2] = Cell Viability - SK-N-SH (AID 435; calls by dose curve;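 further: potency means the concentration at half of the fitted maximal effect; compound exposure lasted 40 h at 37 °C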); conditions: SK-N-SH neuroblastoma cell viability qHTS
How it was run: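 Human neuroblastoma line, 40 h exposure at 37 °C, ATP quantified via luciferase luminescence; DMSO and 100 uM tamoxifen define 0 and 100% inhibition for AC50 fitting.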

[3] = target: Mitogen-activated protein kinase 10 (Mus musculus) (UniProt Q61831); assay: JNK3 AlphaScreen Assay (AID 530; active means well fitted curve in either direction with a large enough effect, not every such curve was filed as active;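 further: kinase came from lysate of stimulated human HepG2 cells; signal reports phosphorylation of biotinylated GST-cJun 1-79 at Ser73 with 10 µM ATP; on the % scale 0 is the no-effect control and ±100 the full control effect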); conditions: JNK3 lysate, c-Jun phosphorylation; series mostly up to 57.1 µM
How it was run: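 Activity was read by AlphaScreen after JNK3-containing HepG2 lysate (cytokine pre-activated) phosphorylated biotinylated GST-cJun with 10 uM ATP at room temperature. Phospho-Ser73 cJun antibody with Protein-A acceptor beads provided detection.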

[4] = Cell Viability - NIH 3T3 (AID 541); conditions: NIH 3T3 cell viability, qHTS; activity change, negative = cytotoxicity: at 92.2 µM (top of the series);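 further: cells exposed to compound for 40 hours; nearly all actives have a fitted effect of over 25% in size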; further: potency means the concentration at half of the fitted maximal effect;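 on activity change, negative = cytotoxicity: plate controls were DMSO alone for no effect and tamoxifen positive control for full effect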
How it was run: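 Cells seeded at 1000/well, rested 5 hr at 37 °C, then dosed and incubated 40 hr at 37 °C. CellTiter-Glo added, 20 min room temperature, luminescence read. AC50 by Hill fit.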

[5] = Cell Viability - Mesenchymal (AID 546); conditions: mesenchymal cells viability, qHTS; activity change, negative = cytotoxicity: at 91.7 µM (top of the series);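 further: cells exposed to compound for 40 hours before reading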; further: potency means the concentration at half of the fitted maximal effect
How it was run: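 Human renal mesenchymal cells (glomerulus-derived), 1000 cells/well, 5 hr 37 °C pre-incubation; compound 40 hr, 37 °C; CellTiter-Glo, 20 min RT; luminescence; AC50 via Hill equation.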

[6] = Cellular Toxicity (caspase-3) HepG2 (AID 654); conditions: HepG2 caspase-3 activation, luminescence, 0% = DMSO only, 100% = tamoxifen; series mostly up to 92.2 µM;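 further: cells exposed to compound for 16 hours before reading; 0% = DMSO alone and 100% = caspase signal from 100 µM tamoxifen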
How it was run: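 Caspase 3/7 activation in HepG2 is measured as rising luminescence after a 16 hr treatment at 37 °C. Values are scaled between DMSO basal and 100 uM tamoxifen, and AC50 is fitted with the Hill equation.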

[7] = Cellular Toxicity (caspase-3) HUV-EC-C (AID 656); conditions: HUV-EC-C cells, caspase-3 activation (apoptosis), vehicle = 0, 100 µM tamoxifen = 100%; series mostly up to 92.2 µM
How it was run: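 Concentration-dependent caspase 3/7 induction was assessed in HUV-EC-C cells exposed for 16 hours. Data scaled between DMSO and tamoxifen (100 uM) controls.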

[8] = Cellular Toxicity (caspase-3) BJ (AID 658); conditions: BJ fibroblasts, luminescence, normalized: DMSO 0%, staurosporine 100%; series mostly up to 91.7 µM
How it was run: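 qHTS, BJ fibroblasts, 1000 cells/well; 5 hr preincubation, 16 hr compound, 37 °C; Caspase-Glo 3/7 reagent, 1 hr RT; luminescence. DMSO = 0%, 10 uM staurosporine = 100%. Hill-equation AC50.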

[9] = Cellular Toxicity (caspase-3) MRC-5 (AID 659); conditions: MRC-5 cells, luminescence, normalized: DMSO 0%, 10 µM staurosporine 100%; series mostly up to 91.7 µM
How it was run: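 MRC-5 fibroblasts, 1500/well; 16 h cpd, 37 °C; Caspase-Glo 3/7, 1 h RT; lumi read. Norm: DMSO = 0%, 10 uM staurosporine = 100%. Hill-fit AC50 from qHTS conc-response.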

[10] = Cellular Toxicity (caspase-3) Mesangial (AID 660); conditions: mesangial cells, normalized: DMSO 0%, 100 µM tamoxifen 100%; series mostly up to 91.7 µM;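 further: combined caspase 3 and 7 activity read by Caspase-Glo luminescence; cells exposed to compound for 16 h before the caspase read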
How it was run: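 Seed cells derived from normal human renal glomeruli, incubate 5 h, add compounds across concentrations and incubate 16 h at 37 °C. Caspase 3/7 activation is then quantified by luciferase light, with AC50 derived by Hill modeling.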

[11] = Cellular Toxicity (caspase-3) Hek293 (AID 664); conditions: HEK293 caspase-3 activation, DMSO = 0%, 100 µM tamoxifen = 100%; series mostly up to 92.2 µM;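 further: cells exposed to compound for 16 h at 37 °C before readout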
How it was run: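 qHTS, HEK293 (human embryonic kidney), 16 h cpd exposure in complete medium. Caspase-3/7 activation = luminescence increase; normalized to DMSO/100 uM tamoxifen; Hill-fit AC50.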

[12] = MultiTox-Fluor Cytotoxicity Assay - LYMP1-003 - Live Cells (AID 962); conditions: LYMP1-003 lymphoblastoid cells, MultiTox-Fluor live-cell protease fluorescence; series mostly up to 92.2 µM;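 further: cells exposed to compound for 16 hours at 37 °C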; further: potency means the concentration at half of the fitted maximal effect
How it was run: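 Acute cytotoxicity is scored as a drop in live-cell protease activity in human lymphoblastoid LYMP1-003 cells after 16 hr compound exposure at 37 C. AC50 values come from Hill-equation modelling of concentration-response data.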

[13] = Cell Viability - LYMP1-003 - Assay at 40 hr (AID 964); conditions: LYMP1-003 lymphoblastoid viability; series mostly up to 92.2 µM; further: nearly all actives have a fitted effect of over 60% in size; further: potency means the concentration at half of the fitted maximal effect
How it was run: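 Luminescent ATP signal (CellTiter-Glo) served as the viability read-out after 40 hr compound treatment of human lymphoblastoid LYMP1-003 cells at 37 C. Decreases in ATP were fitted with the Hill equation to give AC50.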

[14] = Cell Viability - LYMP2-011 (AID 969); conditions: LYMP2-011 lymphoblastoid cells viability; series mostly up to 92.2 µM; further: nearly all actives have a fitted effect of over 60% in size; further: potency means the concentration at half of the fitted maximal effect
How it was run: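 In this qHTS cytotoxicity format, compounds are tested across concentrations on human lymphoblastoid cells in complete medium for 24 hours at 37 C. Viability is taken as cellular ATP measured by luciferase luminescence.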

[15] = Cell Viability - LYMP2-013 (AID 970); conditions: LYMP2-013 lymphoblastoid cells viability; series mostly up to 92.2 µM;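 further: cells exposed to compound for 24 h at 37 °C; nearly all actives have a fitted effect of over 55% in size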; further: potency means the concentration at half of the fitted maximal effect
How it was run: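 Cytotoxicity is scored as a concentration-dependent drop in intracellular ATP in human lymphoblastoid cells after 24 hr compound exposure at 37 C. ATP is quantified by luciferase luminescence, and AC50 values come from Hill-equation modeling.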

[16] = Cell Viability - LYMP2-017 (AID 972); conditions: LYMP2-017 lymphoblastoid cell viability; series mostly up to 92.2 µM; further: nearly all actives have a fitted effect of over 55% in size; further: potency means the concentration at half of the fitted maximal effect; on activity change, negative = cytotoxicity: on the % scale 0 is the no-effect control and ±100 the full control effect
How it was run: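 Cytotoxicity is scored as a concentration-dependent drop in cellular ATP in a human lymphoblastoid line after 24 hr treatment at 37 C. Values are AC50s from Hill-equation modelling.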

[17] = Cell Viability - LYMP2-010 (AID 981); conditions: LYMP2-010 lymphoblastoid cell viability, qHTS; series mostly up to 92.2 µM; further: nearly all actives have a fitted effect of over 55% in size; further: potency means the concentration at half of the fitted maximal effect
How it was run: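 Steps: seed 2500 LYMP2-010 cells per well; incubate 5 hr at 37 C; add compound; incubate 24 hr at 37 C; add CellTiter-Glo, wait 30 min at room temperature; read luminescence. Concentration-response fitted to Hill equation for AC50.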

[18] = Cell Viability - LYMP2-012 (AID 982); conditions: LYMP2-012 lymphoblastoid cell viability qHTS; series mostly up to 92.2 µM;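 further: cellular ATP by luciferase luminescence where a drop means cytotoxicity; cells exposed to compound for one day before reading; nearly all actives have a fitted effect of over 55% in size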; further: potency means the concentration at half of the fitted maximal effect;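 on activity change, negative = cytotoxicity: 0% = DMSO only and full loss = 92 µM tetraoctylammonium bromide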
[19] = qHTS Assay for Identification of Small Molecule Inducers of Hypoxia Response (AID 2120; active means well fitted curve in the direction sought with a large enough effect in the signal ratio, with a control signal flat, not every such curve was filed as active; the % refers to the signal ratio; further: 0% is about no effect); conditions: hypoxia response reporter cells, beta-lactamase ratio readout; series mostly up to 104 µM
How it was run: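 Cell-based qHTS for reporter induction: hypoxia response element controlled beta-lactamase in ME-180 cells. Compounds incubated 17 h at 37 degrees C; activity from blue/green (460/530 nm) ratio, inducers ranked by AC50.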

[20] = target: Peroxisome proliferator-activated receptor alpha (Homo sapiens) (UniProt Q07869); assay: qHTS assay for small molecule agonists of the peroxisome proliferator-activated receptor alpha (PPARalpha) signaling pathway (AID 651778); conditions: PathHunter PPARalpha complementation, chemiluminescence, 6 h; max response: hits give high values; further: % of control where 0% means no effect
Sequence of Peroxisome proliferator-activated receptor alpha (Homo sapiens) (Q07869 whole entry, looked up, the tested form may be a part): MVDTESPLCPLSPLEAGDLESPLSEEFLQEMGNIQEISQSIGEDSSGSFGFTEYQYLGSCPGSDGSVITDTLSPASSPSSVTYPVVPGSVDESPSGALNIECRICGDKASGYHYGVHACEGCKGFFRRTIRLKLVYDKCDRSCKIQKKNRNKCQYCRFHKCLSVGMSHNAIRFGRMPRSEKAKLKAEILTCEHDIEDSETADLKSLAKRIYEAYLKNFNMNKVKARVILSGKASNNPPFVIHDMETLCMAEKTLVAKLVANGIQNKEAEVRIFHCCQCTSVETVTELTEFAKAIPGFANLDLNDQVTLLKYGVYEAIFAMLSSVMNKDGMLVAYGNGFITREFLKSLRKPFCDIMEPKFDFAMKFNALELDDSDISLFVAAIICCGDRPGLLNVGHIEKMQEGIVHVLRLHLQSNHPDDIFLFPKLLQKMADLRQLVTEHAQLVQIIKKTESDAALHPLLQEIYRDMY
How it was run: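 Enzyme-fragment complementation assay in which ligand-bound PPARalpha translocates and forms an active enzyme that generates chemiluminescence. Cells were plated overnight, exposed to compound for 6 hr at 37 C, and then given detection reagent for 60 min at room temperature.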

Cc1ccc(N)c([N+](=O)[O-])c1
inactive: Potency [1] > 92 µM | Potency [2] > 92 µM | Potency [3] | Potency [4] | activity change, negative = cytotoxicity [5] 5.43% | outcome [6] | outcome [7] | outcome [8] | outcome [9] | outcome [10] | outcome [11] | Potency [12] | Potency [13] | Potency [14] | Potency [15] | Potency [16] | Potency [17] | Potency [18] | outcome [19] | max response [20] -6.83% and -1.01%

C=Cc1ccccc1Cl
inactive: Potency [1] > 92 µM | Potency [2] > 92 µM | Potency [3] | Potency [4] | activity change, negative = cytotoxicity [5] 4.39% | outcome [6] | outcome [7] | outcome [8] | outcome [9] | outcome [10] | outcome [11] | Potency [12] | Potency [13] | Potency [14] | Potency [15] | Potency [16] | Potency [17] | Potency [18] | outcome [19] | max response [20] -0.389%

O=C1c2ccccc2C(=O)C1c1ccc2ccccc2n1
inactive: activity change, negative = cytotoxicity [5] -33.6% | outcome [6] | outcome [7] | outcome [8] | outcome [9] | outcome [10] | outcome [11] | Potency [12] | Potency [13] | Potency [14] | Potency [15] | Potency [16] | Potency [17] | Potency [18] | outcome [19] | max response [20] 1.24% and 1.1%
active: Potency [1] 33.1 µM | Potency [2] 34 µM | activity change, negative = cytotoxicity [4] -106%

Clc1cc(Cl)c(Cl)cc1Cl
inactive: Potency [1] > 92 µM | Potency [2] > 92 µM | Potency [3] | Potency [4] | activity change, negative = cytotoxicity [5] 9.51% | outcome [6] | outcome [7] | outcome [8] | outcome [9] | outcome [10] | outcome [11] | Potency [12] | Potency [13] | Potency [14] | Potency [15] | Potency [16] | Potency [17] | Potency [18] | outcome [19] | max response [20] -0.154% and -0.267%

S=C1NC=NC2N=CNC12 (stereo unspecified)
active: Potency [1] 0.22 µM | Potency [2] 0.237 µM | Potency [4] 3.98 µM | Potency [5] 0.501 µM | Potency [13] 1.58 µM
inactive: Potency [3] | outcome [6] | outcome [7] | outcome [8] | outcome [9] | outcome [10] | outcome [11] | Potency [12] | Potency [14] | Potency [15] | Potency [16] | Potency [17] | Potency [18] | outcome [19] | max response [20] -7.07%

CN(C)CCCCCCN(C)C
inactive: Potency [1] > 92 µM | Potency [2] > 92 µM | Potency [3] | Potency [4] | activity change, negative = cytotoxicity [5] 10.5% | outcome [6] | outcome [7] | outcome [8] | outcome [9] | outcome [10] | outcome [11] | Potency [12] | Potency [13] | Potency [14] | Potency [15] | Potency [16] | Potency [17] | Potency [18] | outcome [19] | max response [20] -5.54%

CN(C)C=O
inactive: Potency [1] > 92 µM | Potency [2] > 92 µM | Potency [3] | Potency [4] | activity change, negative = cytotoxicity [5] 4.53% and 11.4% | outcome [6] | outcome [7] | outcome [8] | outcome [9] | outcome [10] | outcome [11] | Potency [12] | Potency [13] | Potency [14] | Potency [15] | Potency [16] | Potency [17] | Potency [18] | outcome [19] | max response [20] 18% and -2.47% and -1.42%

C=CC(=O)OCCOCCOCCOCCOC(=O)C=C
active: Potency [2] 10.9 µM and 23.1 µM | Potency [4] 2.51 µM and 3.98 µM | activity change, negative = cytotoxicity [5] -89.5% and -83.9% | Potency [12] 25.1 µM and 31.6 µM | Potency [13] 12.6 µM and 31.6 µM | Potency [14] 20 µM and 25.1 µM | Potency [15] 20 µM and 25.1 µM | Potency [16] 20 µM | Potency [17] 15.8 µM | Potency [18] 12.6 µM
inactive: Potency [1] > 92 µM | Potency [3] | outcome [6] | outcome [7] | outcome [8] | outcome [9] | outcome [10] | outcome [11] | outcome [19] | max response [20] -0.0133% and -3.95%

CCCCCCCCO
inactive: Potency [1] > 92 µM | Potency [2] > 92 µM | Potency [3] | Potency [4] | activity change, negative = cytotoxicity [5] -3.19% | outcome [6] | outcome [7] | outcome [8] | outcome [9] | outcome [10] | outcome [11] | Potency [12] | Potency [13] | Potency [14] | Potency [15] | Potency [16] | Potency [17] | Potency [18] | outcome [19] | max response [20] 2.47% and -5.18% and -0.424%

COc1ccccc1CNc1nc(-c2ccc(C(=O)N(C)C)cc2)nc2ccccc12
inactive: Potency [3]

COCC(=O)O
inactive: Potency [1] > 92 µM | Potency [2] > 92 µM | Potency [3] | Potency [4] | activity change, negative = cytotoxicity [5] 2.06% | outcome [6] | outcome [7] | outcome [8] | outcome [9] | outcome [10] | outcome [11] | Potency [12] | Potency [13] | Potency [14] | Potency [15] | Potency [16] | Potency [17] | Potency [18] | outcome [19] | max response [20] -0.223% and -0.993%

COc1ccc2[nH]cc(CCNc3ncncc3-c3ccccc3C(F)(F)F)c2c1
inactive: Potency [3]

Nc1ccc(Cl)cc1Cl
inactive: Potency [1] > 92 µM | Potency [2] > 92 µM | Potency [3] | Potency [4] | activity change, negative = cytotoxicity [5] 2.81% | outcome [6] | outcome [7] | outcome [8] | outcome [9] | outcome [10] | outcome [11] | Potency [12] | Potency [13] | Potency [14] | Potency [15] | Potency [16] | Potency [17] | Potency [18] | outcome [19] | max response [20] 3.51% and 0.0732%
